Data published in PubChem BioAssay (Tox21).
Records with an inconclusive call do not appear. Calls of active or inactive are those of the source. Unless noted, the call rests on the fitted dose curve; in most records, active means well fitted curve in the direction sought with a large enough effect in the repeat runs; inconclusive means weak or mixed curves; inactive means no such curve, though single readings can be large; an effect the other way counts as inactive or inconclusive.

Experiments:
[1] = qHTS assay to identify aromatase inhibitors - cell viability counter screen (AID 743084);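 further: cells stimulated with testosterone during compound exposure; nearly all actives have a fitted effect of over 55% in size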
[2] = target: Aryl hydrocarbon receptor (Homo sapiens) (UniProt P35869); assay: qHTS assay to identify small molecule that activate the aryl hydrocarbon receptor (AhR) signaling pathway (AID 743085);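 further: HG2L7.5c1 human HepG2 liver cells with stably integrated DRE-driven firefly reporter; series mostly up to about 70 µM; nearly all actives have a fitted effect of over 15% in size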
Chain of Aryl hydrocarbon receptor (Homo sapiens) (P35869 whole entry, looked up): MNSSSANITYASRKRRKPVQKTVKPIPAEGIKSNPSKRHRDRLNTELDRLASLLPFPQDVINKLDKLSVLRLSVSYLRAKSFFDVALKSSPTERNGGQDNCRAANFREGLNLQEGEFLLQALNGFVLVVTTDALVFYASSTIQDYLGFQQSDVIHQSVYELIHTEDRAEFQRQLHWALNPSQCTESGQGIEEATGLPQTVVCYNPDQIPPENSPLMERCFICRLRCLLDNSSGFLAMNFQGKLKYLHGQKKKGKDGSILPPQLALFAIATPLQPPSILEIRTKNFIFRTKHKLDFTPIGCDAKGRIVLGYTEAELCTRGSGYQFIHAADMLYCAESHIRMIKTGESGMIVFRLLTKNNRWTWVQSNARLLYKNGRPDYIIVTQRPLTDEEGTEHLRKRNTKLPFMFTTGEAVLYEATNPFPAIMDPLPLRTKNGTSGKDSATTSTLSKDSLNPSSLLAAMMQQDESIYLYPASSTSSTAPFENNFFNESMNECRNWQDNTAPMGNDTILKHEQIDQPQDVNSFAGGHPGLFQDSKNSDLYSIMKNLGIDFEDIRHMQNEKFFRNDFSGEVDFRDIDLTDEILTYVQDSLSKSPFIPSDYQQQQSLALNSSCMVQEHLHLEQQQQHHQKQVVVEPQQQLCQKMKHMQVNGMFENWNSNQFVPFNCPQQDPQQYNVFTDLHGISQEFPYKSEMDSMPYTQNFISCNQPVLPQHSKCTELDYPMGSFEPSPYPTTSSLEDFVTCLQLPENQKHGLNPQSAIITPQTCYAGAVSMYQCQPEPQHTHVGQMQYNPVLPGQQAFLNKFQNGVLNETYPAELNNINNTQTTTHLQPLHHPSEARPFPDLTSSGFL
In short: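 Measured in HG2L7.5c1 cells: CellTiter-Fluor signal (30 min incubation, 37C) for viability, then luciferase luminescence (30 min, room temperature). Compound contact time was 24 h at 37C, following a 5 h pre-incubation.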

[3] = qHTS assay to identify small molecule that activate the aryl hydrocarbon receptor (AhR) signaling pathway - cell viability counter screen (AID 743086);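 further: HepG2 liver cells carrying the AhR DRE luciferase reporter; series mostly up to about 70 µM; nearly all actives have a fitted effect of over 45% in size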
In short: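 HepG2-AhR-luc (HG2L7.5c1) cells, 4000/well, treated 24 h at 37 C with compound; viability measured as CellTiter-Fluor fluorescence after 30 min in the same wells as the luciferase read.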

[4] = target: Peroxisome proliferator-activated receptor gamma (Homo sapiens) (UniProt P37231); assay: qHTS assay to identify small molecule agonists of the peroxisome proliferator-activated receptor gamma (PPARg) signaling pathway (AID 743094; active means well fitted activation curve with a large enough effect in the signal ratio in the repeat runs, not every such curve was filed as active; the % refers to the signal ratio)
Chain of Peroxisome proliferator-activated receptor gamma (Homo sapiens) (P37231 whole entry, looked up): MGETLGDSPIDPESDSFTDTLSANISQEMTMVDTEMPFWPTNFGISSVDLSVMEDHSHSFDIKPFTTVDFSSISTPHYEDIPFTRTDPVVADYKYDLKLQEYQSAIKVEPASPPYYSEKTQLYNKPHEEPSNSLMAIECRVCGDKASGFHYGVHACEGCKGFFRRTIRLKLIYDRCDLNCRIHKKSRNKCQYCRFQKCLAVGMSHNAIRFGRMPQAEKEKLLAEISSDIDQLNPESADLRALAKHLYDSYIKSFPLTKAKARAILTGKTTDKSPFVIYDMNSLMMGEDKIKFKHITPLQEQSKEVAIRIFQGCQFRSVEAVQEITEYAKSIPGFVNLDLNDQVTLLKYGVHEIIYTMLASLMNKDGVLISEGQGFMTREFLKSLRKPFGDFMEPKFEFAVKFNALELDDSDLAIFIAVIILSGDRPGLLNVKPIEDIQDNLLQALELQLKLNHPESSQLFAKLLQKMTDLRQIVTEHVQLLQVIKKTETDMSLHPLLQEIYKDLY
In short: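 Fluorescence-based beta-lactamase readout in HEK293H PPARg UAS-bla cells after 17 h compound exposure (37C) and 1 h B/G FRET substrate incubation at room temperature.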

[5] = target: Peroxisome proliferator-activated receptor gamma (Homo sapiens) (UniProt P37231); assay: qHTS assay to identify small molecule antagonists of the peroxisome proliferator-activated receptor gamma (PPARg) signaling pathway (AID 743191; calls by dose curve; further: series mostly up to about 63 µM; nearly all actives have a fitted effect of over 30% in size)
In short: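 GeneBLAzer PPARg UAS-bla HEK293H cells, 5 h post-plating, exposed to compounds 17 h at 37C. LiveBLAzer B/G FRET substrate added for 1 h at room temperature; beta-lactamase reporter read by fluorescence intensity.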

[6] = qHTS assay for small molecule agonists of the antioxidant response element (ARE) signaling pathway (AID 743202; active means well fitted activation curve with a large enough effect in the signal ratio in the repeat runs, not every such curve was filed as active; the % refers to the signal ratio)
In short: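 HepG2 ARE-bla cells; 16 h treatment at 37 C; FRET-based beta-lactamase fluorescence read after 2 h substrate incubation at room temperature.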

[7] = qHTS assay for small molecule agonists of the antioxidant response element (ARE) signaling pathway - cell viability counter screen (AID 743203; calls by dose curve; further: nearly all actives have a fitted effect of over 55% in size)
In short: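 Parallel cytotoxicity read-out for the ARE-bla screen: HepG2 reporter cells, 16 hrs with compounds, then CellTiter-Glo luminescence.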

[8] = qHTS assay for small molecule activators of the heat shock response signaling pathway - cell viability counter screen (AID 743209); further: nearly all actives have a fitted effect of over 50% in size
In short: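 To flag cytotoxic compounds, HSE-bla HeLa cells plated at 1500 cells/well were dosed for 5 h at 37 C, followed by the reporter FRET read and then CellTiter-Glo, with luminescence recorded 30 min after reagent addition.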

[9] = qHTS assay for small molecule activators of the heat shock response signaling pathway (AID 743210; active means well fitted activation curve with a large enough effect in the signal ratio in the repeat runs, with a control signal flat, not every such curve was filed as active; the % refers to the signal ratio;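 further: HeLa cells with beta-lactamase reporter driven by heat shock elements; series mostly up to about 63 µM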)
In short: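 Following overnight attachment, HSE-bla HeLa cells received test compounds for 5 h at 37 C; beta-lactamase activity was then detected via FRET substrate fluorescence.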

[10] = qHTS assay to identify small molecule agonists of the peroxisome proliferator-activated receptor delta (PPARd) signaling pathway - cell viability counter screen (AID 743211); further: nearly all actives have a fitted effect of over 55% in size
In short: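 Following 5 h plating at 37 C and 5% CO2, PPARd UAS-bla HEK293H cells took up test compounds for 17 h. Viability was quantified by luminescence 30 min after CellTiter-Glo addition at room temperature.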

[11] = target: Peroxisome proliferator-activated receptor delta (Homo sapiens) (UniProt Q03181); assay: qHTS assay to identify small molecule agonists of the peroxisome proliferator-activated receptor delta (PPARd) signaling pathway (AID 743212; calls by dose curve)
Chain of Peroxisome proliferator-activated receptor delta (Homo sapiens) (Q03181 whole entry, looked up): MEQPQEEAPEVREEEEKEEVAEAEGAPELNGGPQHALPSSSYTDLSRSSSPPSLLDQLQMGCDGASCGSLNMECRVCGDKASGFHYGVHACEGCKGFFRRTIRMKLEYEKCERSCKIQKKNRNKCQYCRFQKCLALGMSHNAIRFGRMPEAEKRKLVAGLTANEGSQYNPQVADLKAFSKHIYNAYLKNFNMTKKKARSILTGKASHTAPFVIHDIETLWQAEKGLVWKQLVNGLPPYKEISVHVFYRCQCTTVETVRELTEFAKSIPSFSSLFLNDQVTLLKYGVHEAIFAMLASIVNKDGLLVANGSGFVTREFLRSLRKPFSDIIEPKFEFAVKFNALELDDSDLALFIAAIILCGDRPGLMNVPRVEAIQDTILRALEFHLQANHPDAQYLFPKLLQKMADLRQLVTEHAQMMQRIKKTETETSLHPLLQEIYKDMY
In short: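 Tox21 library screened in GeneBLAzer PPARd UAS-bla HEK293H cells. After compound treatment at 37 C, a FRET-based beta-lactamase substrate was applied for 2 h and fluorescence recorded.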

[12] = qHTS assay to identify small molecule antagonists of the peroxisome proliferator-activated receptor delta (PPARd) signaling pathway - cell viability counter screen (AID 743213); further: nearly all actives have a fitted effect of over 50% in size
In short: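 CellTiter-Glo was added to PPARd-bla HEK293H wells following 17 h compound treatment in the presence of 300 nM L165041. Luminescence was recorded after 30 min at room temperature.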

[13] = target: Peroxisome proliferator-activated receptor delta (Homo sapiens) (UniProt Q03181); assay: qHTS assay to identify small molecule antagonists of the peroxisome proliferator-activated receptor delta (PPARd) signaling pathway (AID 743215; active means well fitted inhibition curve with a large enough effect in the signal ratio in the repeat runs, not every such curve was filed as active; the % refers to the signal ratio;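 further: cells stimulated with agonist L165041 at 300 nM final during compound exposure; series mostly up to about 62 µM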)
In short: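 Screen format: qHTS, antagonist mode. HEK293H PPARd-bla cells received compound and 300 nM L165041 (final), 17 h, 37 C. Beta-lactamase detected via FRET substrate fluorescence, 2 h, room temperature.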

[14] = target: Bile acid receptor (Homo sapiens) (UniProt Q96RI1); assay: qHTS assay to identify small molecule antagonists of the farnesoid-X-receptor (FXR) signaling pathway (AID 743217; active means well fitted inhibition curve with a large enough effect in the signal ratio in the repeat runs, not every such curve was filed as active; the % refers to the signal ratio)
Chain of Bile acid receptor (Homo sapiens) (Q96RI1 whole entry, looked up): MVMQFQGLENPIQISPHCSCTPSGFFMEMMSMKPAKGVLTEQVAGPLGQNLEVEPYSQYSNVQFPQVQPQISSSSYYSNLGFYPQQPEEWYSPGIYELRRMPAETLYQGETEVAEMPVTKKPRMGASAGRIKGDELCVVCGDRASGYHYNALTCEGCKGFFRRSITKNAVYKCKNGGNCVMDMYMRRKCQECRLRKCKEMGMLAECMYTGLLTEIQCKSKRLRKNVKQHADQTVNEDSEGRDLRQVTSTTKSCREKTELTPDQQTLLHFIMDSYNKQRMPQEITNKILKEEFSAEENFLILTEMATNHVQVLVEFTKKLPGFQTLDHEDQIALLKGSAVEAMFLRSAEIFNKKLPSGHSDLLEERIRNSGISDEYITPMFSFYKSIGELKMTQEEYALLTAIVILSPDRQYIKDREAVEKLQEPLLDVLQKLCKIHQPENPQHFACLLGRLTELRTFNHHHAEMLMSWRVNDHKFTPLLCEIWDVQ
In short: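 Quantitative HTS, beta-lactamase reporter format: FXR-UAS-bla HEK 293T cells co-treated 16 h at 37 °C with compounds and 50 uM final chenodeoxycholic acid, then read by B/G FRET fluorescence.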

[15] = qHTS assay to identify small molecule agonists of the farnesoid-X-receptor (FXR) signaling pathway - cell viability counter screen (AID 743218); further: nearly all actives have a fitted effect of over 45% in size
In short: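 Same-well cytotoxicity check on FXR-UAS-bla HEK 293T cells: 5 h attachment, 16 h compound at 37 C, CellTiter-Glo luminescence read at room temperature after 30 min.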

[16] = target: Bile acid receptor (Homo sapiens) (UniProt Q96RI1); assay: qHTS assay to identify small molecule agonists of the farnesoid-X-receptor (FXR) signaling pathway (AID 743220; active means well fitted activation curve with a large enough effect in the signal ratio in the repeat runs, not every such curve was filed as active; the % refers to the signal ratio)
In short: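 FXR-UAS-bla HEK 293T cells carrying a UAS-driven beta-lactamase reporter were plated for 5 h at 37C/5% CO2, then exposed to DMSO-dissolved Tox21 10K compounds for 16 h at 37C. A LiveBLAzer B/G FRET substrate was loaded for 2 h at room temperature before fluorescence reading.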

[17] = qHTS assay to identify small molecule antagonists of the farnesoid-X-receptor (FXR) signaling pathway - cell viability counter screen (AID 743221; active means well fitted cell-killing curve with a large enough effect in the repeat runs, not every such curve was filed as active; further: nearly all actives have a fitted effect of over 50% in size)
In short: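 Compound effects on cell number were measured as CellTiter-Glo luminescence in HEK 293T cells expressing FXR-UAS-bla, after 16 h at 37 C with 50 uM CDCA (final).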

[18] = qHTS assay to identify small molecule antagonists of the peroxisome proliferator-activated receptor gamma (PPARg) signaling pathway - cell viability counter screen (AID 743194); conditions: Potency: co-treated with 50 nM rosiglitazone; further: nearly all actives have a fitted effect of over 55% in size
In short: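 Cytotoxicity counter screen in PPARg-bla HEK293H cells, same wells as reporter assay. Compounds plus 50 nM rosiglitazone (final) for 17 h at 37 C, then viability read by CellTiter-Glo luminescence.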

[19] = target: Vitamin D3 receptor (Homo sapiens) (UniProt P11473); assay: qHTS assay to identify small molecule agonists of the vitamin D receptor (VDR) signaling pathway (AID 743222; calls by dose curve)
Chain of Vitamin D3 receptor (Homo sapiens) (P11473 whole entry, looked up): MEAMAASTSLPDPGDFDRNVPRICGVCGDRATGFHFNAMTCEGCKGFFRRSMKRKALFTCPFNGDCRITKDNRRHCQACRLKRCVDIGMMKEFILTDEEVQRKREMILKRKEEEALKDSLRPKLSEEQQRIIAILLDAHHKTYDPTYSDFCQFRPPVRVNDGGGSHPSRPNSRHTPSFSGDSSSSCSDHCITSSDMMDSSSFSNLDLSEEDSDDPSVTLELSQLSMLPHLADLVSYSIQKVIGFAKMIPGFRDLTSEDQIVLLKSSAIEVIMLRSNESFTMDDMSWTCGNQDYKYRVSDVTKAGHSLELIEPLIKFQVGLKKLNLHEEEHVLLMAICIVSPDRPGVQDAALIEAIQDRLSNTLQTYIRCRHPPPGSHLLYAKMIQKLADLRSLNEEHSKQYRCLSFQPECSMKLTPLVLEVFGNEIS
In short: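 Using LiveBLAzer B/G FRET detection, agonism was scored in VDR-bla cells exposed overnight (16 h, 37C) to DMSO-dissolved compounds; substrate incubation was 2 h at room temperature.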

[20] = target: Vitamin D3 receptor (Homo sapiens) (UniProt P11473); assay: qHTS assay to identify small molecule antagonists of the vitamin D receptor (VDR) signaling pathway (AID 743223; active means well fitted inhibition curve with a large enough effect in the signal ratio in the repeat runs, not every such curve was filed as active; the % refers to the signal ratio)
In short: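 Beta-lactamase activity in VDR-bla cells is measured by FRET substrate fluorescence (2 h, room temperature) after cells spend 16 h at 37C with test compound and 3 nM final 1alpha,25-dihydroxyvitamin D3.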

Measured: Potency

COC(=O)c1ccccc1S(=O)(=O)NC(=O)N(C)c1nc(C)nc(OC)n1
not listed: [18] | [19] | [20]
inactive: all other assays above

CC(=O)C(Cl)Cl
not listed: [18] | [19] | [20]
inactive: all other assays above

COC(=O)C(c1ccccc1)C1CCCCN1 (stereo unspecified)
not listed: [6] | [11] | [12] | [13] | [17]
inactive: all other assays above

Cc1cc(C)c(C(=O)P(=O)(C(=O)c2c(C)cc(C)cc2C)c2ccccc2)c(C)c1
not listed: [6] | [15] | [19]
inactive: all other assays above

CC(=O)CCc1ccc2c(c1)OCO2
not listed: [5] | [17] | [19] | [20]
inactive: all other assays above

CCCCc1ccc(O)cc1
not listed: [6] | [17] | [19] | [20]
inactive: all other assays above

O=CNC(N1CCN(C(NC=O)C(Cl)(Cl)Cl)CC1)C(Cl)(Cl)Cl (stereo unspecified)
not listed: [9] | [13] | [14] | [16] | [17]
inactive: all other assays above

COC(=O)c1ccccc1S(=O)(=O)NC(=O)Nc1nc(C)cc(C)n1
not listed: [9] | [11] | [13] | [14] | [16] | [17]
inactive: all other assays above

CCC(=O)c1ccccc1
not listed: [5] | [12]
inactive: all other assays above

CSc1nc(N=[N+]=[N-])nc(NC(C)C)n1
not listed: [5] | [6] | [12] | [13] | [14] | [16]
inactive: all other assays above

CC(CCc1ccccc1)NC(C)C(O)c1ccc(O)cc1 (stereo unspecified)
not listed: [5] | [6] | [13] | [14] | [16] | [17] | [20]
inactive: all other assays above

CCCCOC(=O)c1ccccc1N
not listed: [5] | [6] | [11]
inactive: all other assays above

CC(C)CP(=S)(S)CC(C)C
not listed: [5] | [11] | [12] | [13] | [15] | [16] | [19] | [20]
inactive: all other assays above

COc1ccc(C(=O)N2CCCC2=O)cc1
not listed: [4] | [14] | [16] | [19]
inactive: all other assays above

ClCCOCOCCCl
not listed: [5] | [11] | [12] | [13]
inactive: all other assays above

[Cl][Sn]([Cl])([Cl])[Cl]
not listed: [5] | [11] | [13] | [14] | [16] | [17] | [20]
inactive: all other assays above

CN(N=O)C(N)=O
not listed: [4] | [9] | [11] | [12] | [13]
inactive: all other assays above

CCC(C)(C)c1cc(-n2nc3ccccc3n2)c(O)c(C(C)(C)CC)c1
not listed: [5] | [11] | [12] | [14] | [16]
inactive: all other assays above
